According to PubChem BioAssay:
Where “and” joins values, the source holds several entries; their conditions need not be identical. Equal values may be shown once. Calls of active or inactive are those of the source.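 The calls were made as follows, unless noted: active = inhibition at or above 50% relative to wild type and mutant plate controls; inactive = inhibition below 50%.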

Key:
[1] = inhibitors of TNFa-induced NFkB p65 translocation, primary screen, imaging, HUVEC, MLSMR starter and 10KST1 sets (AID 438;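 active = inhibition above 20% together with a positive visual image hit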;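 also: compound added about 3h40 before a 20 min TNFalpha stimulation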;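 as to inhibition: signal is the nuclear over cytoplasmic p65 intensity ratio per well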); conditions: HUVEC TNFa-induced p65 nuclear translocation; cell count: measured here: nuclei count (cytotoxicity indicator), at 2.08 µM; inhibition: at 2 µM, stronger effect = higher value, 0% TNFa-plus-vehicle, 100% no-TNFa wells
[2] = inhibitors of mutant huntingtin aggregation, primary screen, imaging, exon1htt(103Q)mCFP cells, high-content imaging (AID 483;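 active = visual image review flags a hit and inhibition of aggregation exceeds 20%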;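 also: compound exposure lasted 3 days before fixation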;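 as to nuclei count: percent of the per-plate median nuclei count of sample wells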); conditions: exon1htt(103Q)mCFP cell line, aggregate imaging, at 2 µM; inhibition of aggregation: stronger effect = higher value; nuclei count: measured here: cell count, toxicity
[3] = inhibitors of E-selectin induction by TNFa, primary screen, imaging, HUVEC, immunofluorescence, MLSMR starter and 10KST1 sets (AID 487;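 active = visually confirmed hit in the image check and inhibition above 20%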;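 as to inhibition: signal is fraction of cell area covered by stained E-selectin grains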;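 as to nuclei count: 100% = median nuclei count of all wells on the same plate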); conditions: HUVEC TNFalpha-induced E-selectin immunofluorescence imaging, at 2 µM; inhibition: stronger effect = higher value; nuclei count: measured here: cell number, toxicity
[4] = DUSP6 inhibitors restoring Erk phosphorylation by chemical complementation, primary imaging in DUSP6-transfected HeLa (AID 609;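 active = compounds giving at least 50% inhibition in the cell-based MKP-3 phosphatase rescue imaging test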;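 as to inhibition: phospho-Erk level distribution per well compared with pooled transfected vehicle control wells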); conditions: HeLa MKP-3 transfected, phospho-Erk imaging KS statistic, at 10 µM, cells stimulated with TPA for 15 min
[5] = molecular target: Dual specificity protein phosphatase 6 (Homo sapiens) (UniProt Q16828); experiment: as above; conditions: HeLa MKP-3 transfected, phospho-Erk imaging KS statistic; at 10 µM; stronger effect = higher value; cells stimulated with TPA for 15 min
[6] = molecular target: Voltage-gated potassium channel subunit beta-2 (Rattus norvegicus) (UniProt P62483); experiment: KvBeta enzyme negative modulators, primary screen, biochemical, NADPH fluorescence (AID 622;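 active = fluorescence slope higher than the sample average by over 3 SD, cut at about -0.22 in these data, passing the limit was not always enough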;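 also: slope of raw intensity against log time taken from 70 to 1610 s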); conditions: recombinant KvBeta, 4-cyanobenzaldehyde reduction, at 10 µM, stronger effect = higher value
[7] = molecular target: Voltage-gated potassium channel subunit beta-2 (Rattus norvegicus) (UniProt P62483); experiment: KvBeta positive modulators, primary screen, biochemical, NADPH fluorescence (AID 623;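 active = NADPH fluorescence slope more negative than the mean of all samples by about 3 SD, 99.7% confidence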;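 also: fluorescence intensity change per second fitted from 20 to 320 s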); conditions: Recombinant KvBeta, NADPH fluorescence decrease slope, 10 min; at 10 µM; stronger effect = lower value
[8] = molecular target: Alpha-2C adrenergic receptor (Homo sapiens) (UniProt P18825); experiment: modulators of alpha2C/GIRK thallium flux, primary screen, cell-based, HEK293 alpha2C/GIRK1/2 (AID 624;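 active = fluorescence slope after compound addition differing from the mean of all screened samples at 99.7% confidence, in either direction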;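 also: slope of fluorescence ratio to pre-addition baseline per second over 15 to 24 s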); conditions: thallium flux BTC fluorescence, at 10 µM, actives lie on both sides
[9] = inhibitors of larval lipid processing in zebrafish, primary screen, whole organism, PED6 fluorescence, gall bladder and intestine (AID 686;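 active = a full or partial loss of lipid-probe fluorescence in the fish gall bladder, intestine or both, judged by eye; inactive = no fluorescence loss, or compound toxic to the fish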;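 also: larvae 5 to 7 days old with five fish per well; signal comes from phospholipase A2 cleavage of quenched PED6 carried via bile; overnight exposure to compound and PED6 before scoring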); conditions: Zebrafish larvae PED6 lipid processing, fluorescence scoring; screened at 20 µM (by protocol)
[10] = inhibitors of Chlamydomonas gravitaxis, primary screen, whole organism, Chlamydomonas reinhardtii, WT vs cilia-less mutant, absorbance, 96-well (AID 463189); conditions: OD600 absorbance, 2 days, at 10 µM, stronger effect = higher value;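 also: 0% = wild type cc124 cells in DMSO and 100% = ciliumless bld1 mutant cells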
[11] = inhibitors of Sendai virus-induced IRF3 signaling, primary screen, TLR/RLR signaling modifier project, cell-based, Sendai virus stimulus, luciferase, 10K MLSCN set (AID 602276;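 active = inhibition at or above 50% at 10 µM; inactive = inhibition below 50%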;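 also: firefly luciferase from ISG56 promoter only with Renilla not read in this screen; 0% = Sendai virus plus DMSO and 100% = medium plus DMSO without virus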); conditions: HEK293 RL24 IRF3 luciferase reporter, at 10 µM, stronger effect = higher value
[12] = inhibitors of poly I:C-induced TLR3 signaling, primary screen, cell-based, poly I:C stimulus, luciferase, 10K MLSCN set (AID 602277;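 active = inhibition of the reporter signal at or above 50%; inactive = inhibition below 50%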); conditions: HEK293-TLR3 RL24 IRF3 luciferase reporter, at 10 µM, stronger effect = higher value
[13] = measured here: cell density z-score
[14] = measured here: nuclear c-Myc green intensity z-score
[15] = measured here: nuclear pErk red intensity z-score, stronger effect = higher value

Voltage-gated potassium channel subunit beta-2 (Rattus norvegicus), sequence (P62483 whole entry, looked up): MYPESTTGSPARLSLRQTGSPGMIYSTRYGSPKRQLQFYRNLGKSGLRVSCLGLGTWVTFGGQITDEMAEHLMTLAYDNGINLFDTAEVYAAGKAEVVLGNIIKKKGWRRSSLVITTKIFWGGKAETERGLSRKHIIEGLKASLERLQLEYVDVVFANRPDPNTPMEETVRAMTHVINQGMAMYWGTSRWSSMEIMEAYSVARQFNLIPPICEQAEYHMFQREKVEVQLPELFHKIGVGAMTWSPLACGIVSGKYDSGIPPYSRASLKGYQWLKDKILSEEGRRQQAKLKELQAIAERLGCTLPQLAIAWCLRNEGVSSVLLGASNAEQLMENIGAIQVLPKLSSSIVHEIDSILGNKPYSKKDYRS
Alpha-2C adrenergic receptor (Homo sapiens), sequence (P18825 whole entry, looked up): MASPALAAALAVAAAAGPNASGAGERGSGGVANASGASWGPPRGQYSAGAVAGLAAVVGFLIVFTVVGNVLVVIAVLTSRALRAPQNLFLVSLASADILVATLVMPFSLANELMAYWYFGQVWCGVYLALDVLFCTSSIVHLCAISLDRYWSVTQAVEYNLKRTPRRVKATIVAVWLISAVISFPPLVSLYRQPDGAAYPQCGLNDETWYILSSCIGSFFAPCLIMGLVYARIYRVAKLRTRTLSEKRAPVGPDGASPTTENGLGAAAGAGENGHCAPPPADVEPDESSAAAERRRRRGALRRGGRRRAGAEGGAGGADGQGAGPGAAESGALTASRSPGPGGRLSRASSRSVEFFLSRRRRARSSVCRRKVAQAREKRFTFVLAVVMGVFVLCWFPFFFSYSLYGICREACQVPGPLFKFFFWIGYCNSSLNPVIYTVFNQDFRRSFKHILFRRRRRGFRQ
Dual specificity protein phosphatase 6 (Homo sapiens), sequence (Q16828 whole entry, looked up): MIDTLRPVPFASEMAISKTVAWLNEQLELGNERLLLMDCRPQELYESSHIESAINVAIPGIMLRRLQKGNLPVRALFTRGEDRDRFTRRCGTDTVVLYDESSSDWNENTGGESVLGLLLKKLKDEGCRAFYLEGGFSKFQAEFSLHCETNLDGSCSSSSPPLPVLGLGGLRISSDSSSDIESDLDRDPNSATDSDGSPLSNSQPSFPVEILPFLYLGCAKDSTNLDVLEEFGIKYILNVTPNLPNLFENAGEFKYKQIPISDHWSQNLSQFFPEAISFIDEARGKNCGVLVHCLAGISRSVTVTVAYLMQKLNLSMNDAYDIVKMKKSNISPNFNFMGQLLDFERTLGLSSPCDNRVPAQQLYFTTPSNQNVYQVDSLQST

With COc1ccc(CCN2CCC(Nc3nc4ccccc4n3Cc3ccc(F)cc3)CC2)cc1 the cell count [1] was 525, the inhibition [1] was -1.3% (inactive) and the inhibition of aggregation [2] was -3% (inactive). The nuclei count [2] was 83.3%, the inhibition [3] was -28.6% (inactive) and the nuclei count [3] was 107%. The z-score [4, 13] was -0.393, the z-score [4, 14] was 1.49 and the z-score [4, 15] was 0.359. The inhibition [5] was 7.39% (inactive), the fluorescence slope [6] was -0.513 (inactive) and the NADPH fluorescence slope [7] was -0.000106 (inactive). For the same compound, the slope [8] was 0.00466 (inactive), the outcome [9] was “inactive” and the inhibition [10] was 133% (active). For the same compound, the inhibition [11] was -3.81% (inactive) and the inhibition [12] was -23.6% (inactive).
For CSc1ccccc1NC(=O)c1c(Br)cnn1C, the cell count [1] was 559, the inhibition [1] was -4.3% (inactive) and the inhibition of aggregation [2] was 33.5% (active). For the same compound, the nuclei count [2] was 58.2%, the inhibition [3] was 26.1% (inactive) and the nuclei count [3] was 130%. For the same compound, the z-score [4, 13] was -0.962, the z-score [4, 14] was -0.8 and the z-score [4, 15] was 0.479. For the same compound, the inhibition [5] was -2.47% (inactive), the fluorescence slope [6] was -0.453 (inactive) and the NADPH fluorescence slope [7] was -5.8e-06 (inactive). The slope [8] was 0.00569 (inactive), the outcome [9] was “inactive” and the inhibition [10] was 4.29% (inactive). The inhibition [11] was 5.4% (inactive) and the inhibition [12] was 4.72% (inactive).
With Nc1ccc(S(=O)(=O)c2ccc(N)cc2)cc1 the cell count [1] was 511, the inhibition [1] was -1.5% (inactive) and the inhibition of aggregation [2] was 0.3% (inactive). For the same compound, the nuclei count [2] was 103%, the inhibition [3] was -20.6% (inactive) and the nuclei count [3] was 106%. It also gave a z-score [4, 13] of -0.829, a z-score [4, 14] of 0.112 and a z-score [4, 15] of 0.308. For the same compound, the inhibition [5] was 16.8% (inactive), the fluorescence slope [6] was -0.465 (inactive) and the NADPH fluorescence slope [7] was 3.3e-05 (inactive). The slope [8] was 0.00573 (inactive), the outcome [9] was “inactive” and the inhibition [10] was 8.87% (inactive). The inhibition [11] was -3.01% (inactive) and the inhibition [12] was 11.3% (inactive).
With COC(=O)CN(c1nc(C)c(Cl)c(OC)n1)S(=O)(=O)c1ccc(C)cc1 the cell count [1] was 706, the inhibition [1] was -4.1% (inactive) and the inhibition of aggregation [2] was 2.4% (inactive). For the same compound, the nuclei count [2] was 98.1%, the inhibition [3] was -48.3% (inactive) and the nuclei count [3] was 148%. The z-score [4, 13] was -0.882, the z-score [4, 14] was 0.458 and the z-score [4, 15] was 1.21. For the same compound, the inhibition [5] was -11% (inactive), the fluorescence slope [6] was -0.373 (inactive) and the NADPH fluorescence slope [7] was -4.1e-05 (inactive). For the same compound, the slope [8] was 0.00465 (inactive), the outcome [9] was “inactive” and the inhibition [10] was 5.7% (inactive). For the same compound, the inhibition [11] was 13.8% (inactive) and the inhibition [12] was 18.7% (inactive).
With S=C(N=Nc1ccccc1)NNc1ccccc1 the cell count [1] was 456, the inhibition [1] was -24.6% (inactive) and the inhibition of aggregation [2] was 15.4% (inactive). For the same compound, the nuclei count [2] was 97.4%, the inhibition [3] was -51.9% (inactive) and the nuclei count [3] was 122%. The z-score [4, 13] was 0.583, the z-score [4, 14] was -0.233 and the z-score [4, 15] was 0.888. For the same compound, the inhibition [5] was -2.46% (inactive), the fluorescence slope [6] was -0.552 (inactive) and the NADPH fluorescence slope [7] was -4.2e-05 (inactive). The slope [8] was 0.0111 (inactive), the outcome [9] was “inactive” and the inhibition [10] was 12.8% (inactive). The inhibition [11] was -11.4% (inactive) and the inhibition [12] was -44.3% (inactive).
In the case of CCCCNc1cc(C(=O)O)cc(S(N)(=O)=O)c1Oc1ccccc1, the cell count [1] is reported as 603, the inhibition [1] is reported as -16.6% (inactive) and the inhibition of aggregation [2] is reported as -13.4% (inactive). The nuclei count [2] was 110%, the inhibition [3] was -136% (inactive) and the nuclei count [3] was 140%. For the same compound, the z-score [4, 13] was 0.424, the z-score [4, 14] was 0.482 and the z-score [4, 15] was -0.678. The inhibition [5] was 15.3% (inactive), the fluorescence slope [6] was -0.47 (inactive) and the NADPH fluorescence slope [7] was -6.3e-05 (inactive). For the same compound, the slope [8] was 0.00446 (inactive), the outcome [9] was “inactive” and the inhibition [10] was 7.78% (inactive) and -7.14% (inactive). The inhibition [11] was 13.2% (inactive) and the inhibition [12] was 38.2% (inactive).
In the case of CC(=O)OCC(=O)[C@H]1CC[C@H]2[C@@H]3CC=C4C[C@@H](O)CC[C@]4(C)[C@H]3CC[C@]12C, the cell count [1] is reported as 586, the inhibition [1] is reported as -9.5% (inactive) and the inhibition of aggregation [2] is reported as 16.5% (inactive). For the same compound, the nuclei count [2] was 99.7%, the inhibition [3] was -22.1% (inactive) and the nuclei count [3] was 128%. It also gave a z-score [4, 13] of 0.459, a z-score [4, 14] of 0.562 and a z-score [4, 15] of -0.353. For the same compound, the inhibition [5] was 17.3% (inactive), the fluorescence slope [6] was -0.45 (inactive) and the NADPH fluorescence slope [7] was -6.8e-05 (inactive). For the same compound, the slope [8] was 0.00533 (inactive), the outcome [9] was “inactive” and the inhibition [10] was 35% (inactive). For the same compound, the inhibition [11] was 9.44% (inactive) and the inhibition [12] was 25.1% (inactive).
With Cc1cc(NC(=O)C2=C(O)c3ccccc3S(=O)(=O)N2C)no1 the cell count [1] was 693, the inhibition [1] was -7.5% (inactive) and the inhibition of aggregation [2] was 9.1% (inactive). For the same compound, the nuclei count [2] was 108%, the inhibition [3] was -39.3% (inactive) and the nuclei count [3] was 120%. It also gave a z-score [4, 13] of 0.515, a z-score [4, 14] of 0.415 and a z-score [4, 15] of 0.569. The inhibition [5] was 7.39% (inactive), the fluorescence slope [6] was -0.538 (inactive) and the NADPH fluorescence slope [7] was -2.2e-05 (inactive). The slope [8] was 0.00444 (inactive), the outcome [9] was “inactive” and the inhibition [10] was -6.68% (inactive). For the same compound, the inhibition [11] was 12.9% (inactive) and the inhibition [12] was 25.5% (inactive).
In the case of CN1CCC(=C2c3ccccc3CC(=O)c3sccc32)CC1, the cell count [1] is reported as 641, the inhibition [1] is reported as 5.3% (inactive) and the inhibition of aggregation [2] is reported as 5.4% (inactive). For the same compound, the nuclei count [2] was 97.7%, the inhibition [3] was -56.9% (inactive) and the nuclei count [3] was 126%. The z-score [4, 13] was 2.91, the z-score [4, 14] was 0.175 and the z-score [4, 15] was -2.59. For the same compound, the inhibition [5] was 10.2% (inactive), the fluorescence slope [6] was -0.5 (inactive) and the NADPH fluorescence slope [7] was -6.2e-05 (inactive). For the same compound, the slope [8] was 0.00525 (inactive), the outcome [9] was “inactive” and the inhibition [10] was -11.3% (inactive) and 22.8% (inactive). For the same compound, the inhibition [11] was -1.65% (inactive) and the inhibition [12] was 51.2% (active).
For NC(CO)C(=O)NNCc1ccc(O)c(O)c1O (stereo not given), the cell count [1] was 571, the inhibition [1] was -9.9% (inactive) and the inhibition of aggregation [2] was -16.9% (inactive). The nuclei count [2] was 117%, the inhibition [3] was -52.2% (inactive) and the nuclei count [3] was 124%. It also gave a z-score [4, 13] of 0.364, a z-score [4, 14] of 0.175 and a z-score [4, 15] of -0.65. The inhibition [5] was 3.45% (inactive), the fluorescence slope [6] was -0.466 (inactive) and the NADPH fluorescence slope [7] was -6.2e-05 (inactive). The slope [8] was 0.00539 (inactive), the outcome [9] was “inactive” and the inhibition [10] was -0.599% (inactive) and -9.6% (inactive). For the same compound, the inhibition [11] was 8.18% (inactive) and the inhibition [12] was 29.4% (inactive).
